Data taken from PubChem BioAssay AID1347043 (National Center for Advancing Translational Sciences (NCATS), 2019).
Among all 76,000 compounds or so, about 1,900 (2.5%) were called active. About 5% were inconclusive and are not listed. This is one part of a sample in which actives are shown more often than they occur. The call rests on the fitted dose curve; in most records, active means well fitted inhibition curve with a large enough effect; inconclusive means small, poorly fitted or top-dose-only effect; inactive means flat fitted curve, though single readings scatter.

The compounds below were run against Luciferin 4-monooxygenase (Photinus pyralis) (UniProt P08659) (assay: Firefly luciferase inhibition profiling of diverse chemical library using quantitative high-throughput screening). Details: purified P. pyralis luciferase, luminescence, biochemical; series mostly up to 115 µM; activity change, negative = inhibition: at the top concentration.
Chain of Luciferin 4-monooxygenase (Photinus pyralis) (P08659 whole entry, looked up): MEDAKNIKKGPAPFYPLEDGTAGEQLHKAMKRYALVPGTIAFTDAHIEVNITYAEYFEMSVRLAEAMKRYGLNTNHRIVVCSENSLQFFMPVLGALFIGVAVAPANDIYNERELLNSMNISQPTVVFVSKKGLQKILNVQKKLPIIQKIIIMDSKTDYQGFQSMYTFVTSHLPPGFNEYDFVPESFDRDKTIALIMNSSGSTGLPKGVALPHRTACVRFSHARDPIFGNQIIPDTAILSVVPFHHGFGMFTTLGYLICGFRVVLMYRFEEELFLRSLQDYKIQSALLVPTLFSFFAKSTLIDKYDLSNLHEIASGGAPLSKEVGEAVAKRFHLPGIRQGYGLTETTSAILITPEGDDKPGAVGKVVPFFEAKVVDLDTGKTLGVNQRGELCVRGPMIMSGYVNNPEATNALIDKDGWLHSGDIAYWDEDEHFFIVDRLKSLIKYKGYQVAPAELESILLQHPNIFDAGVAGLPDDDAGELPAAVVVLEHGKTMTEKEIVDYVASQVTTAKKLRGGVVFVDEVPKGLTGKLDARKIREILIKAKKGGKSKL
Method in brief: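 Biochemical qHTS: compound (6-point titration) added to 10uM D-luciferin plus 10uM ATP in Tris acetate pH 7.5 buffer with Mg, Tween-20 and BSA, then purified enzyme at 10nM; light output imaged.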
Further: nearly all actives have a fitted effect of over 65% in size.
On the % scale 0 is the no-effect control and ±100 the full control effect; potency means the concentration at half of the fitted maximal effect.

Row | Structure (SMILES) | activity change, negative = inhibition | Potency
1 | COc1ccc(C(=O)NCCC2CCN(C(=O)Nc3cc(F)ccc3F)CC2)cc1 |  | 25.1 µM (active)
2 | O=C(NCc1nnc2c(-c3nc(C4CC4)no3)cccn12)c1cccnc1 | -0.5% (inactive) | 
3 | Cc1nccn1CC1(CNc2ccncn2)CC1 | 3.86% (inactive) | 
4 | CNc1nc(C(=O)NCc2ccc3[nH]c(-c4ccc(F)cc4)c(C)c3c2)cs1 |  | 12.6 µM (active)
5 | CCn1ncc(N2CCC(NC(=O)C(C)c3ccccc3)CC2)cc1=O (stereo not given) | 6.63% (inactive) | 
6 | CN(Cc1ccccc1F)Cc1ccccc1F | 2.39% [at 230 µM] (inactive) | 
7 | CC1=C[C@@H](CN2CCOCC2)[C@H](C(C)C)C[C@H]1Cc1nnc(-c2ccc([N+](=O)[O-])cc2)o1 | 5.91% (inactive) | 
8 | O=C([C@H]1C[C@H](Oc2cccnc2)CN1C(=O)CCCc1ccccc1)N1CCOCC1 | 4.94% (inactive) | 
9 | COCCc1noc(CC2CCOC3(CCN(C(=O)C4CCCC4)CC3)C2)n1 (stereo not given) | 6% (inactive) | 
10 | CCN1c2cc(C(=O)Nc3ccc(SC)cc3)ccc2C(=O)N2CCCCCC21 (stereo not given) | -28.6% (inactive) | 
11 | Cc1cc(NC(=O)c2ccc3c(c2)OCCN(CCC(F)(F)F)C3)ccc1F | -28.7% [at 172 µM] (inactive) | 
12 | COc1ccnc(CN2CCN(C)C3(CCC(=O)N(C)CC3)C2)c1OC (stereo not given) | -0.911% (inactive) | 
13 | CCCCNC(=O)C1CCN(C(=O)c2nnn3c2COC(c2ccc(C)cc2)C3)CC1 (stereo not given) |  | 28.2 µM (active)
14 | CCCS(=O)(=O)N1CCCC(Cn2c(C)nc3cccnc32)C1 (stereo not given) | 1.14% (inactive) | 
15 | CCOc1ccc(C(=O)N2CCC(Cc3nc(C(C)C)no3)CC2)cc1 | 13.5% (inactive) | 
16 | CSCCNC(=O)c1coc(CN2CCN(C/C=C/c3ccccc3)CC2)n1 | -2.08% (inactive) | 
17 | Cn1cccc1CN1CCC(N2CCC[S+]2(=O)[O-])CC1 | 5.13% [at 172 µM] (inactive) | 
18 | CN1c2cc(C(=O)N3CCC(C(N)=O)CC3)ccc2C(=O)N2CCCCC21 (stereo not given) | 0.0605% (inactive) | 
19 | Cc1noc(-c2cccn3c(CNC(=O)c4ccco4)nnc23)n1 | -1.64% (inactive) | 
20 | Cc1ccc(-c2nc(C(=O)N(C)Cc3ccccc3)no2)cc1 |  | 10 µM (active)
21 | CCc1noc(-c2cccn3c(CNC(=O)c4ccncc4)nnc23)n1 | 0% (inactive) | 
22 | CCOc1cccc(CNC(=O)c2ccc3c(c2)N(S(C)(=O)=O)CC3)c1 | -22.4% (inactive) | 
23 | CCN1CCN(c2ccc(C(=O)NCCCn3ccnc3C(C)C)cn2)CC1 | 0.497% (inactive) | 
24 | Cc1cccc(S(=O)(=O)N2CCc3c(C(=O)NC(C)C)cccc32)c1 | 8.99% (inactive) | 
25 | CCc1noc(-c2ccn3c(CNC(=O)c4ccc(OC)c(F)c4)nnc3c2)n1 | 3.28% (inactive) | 

Row | Structure (SMILES) | activity change, negative = inhibition | Potency
26 | OC1(CN2CCCCC2)CCN(c2nc3ccccc3s2)C1 (stereo not given) |  | 10 µM (active)
27 | CCN1c2cc(C(=O)Nc3ccccc3)ccc2C(=O)N2CCCC21 (stereo not given) | -13.5% (inactive) | 
28 | Cc1cccc(N2C(=O)CSC23CCN(C(=O)C2CCC2)CC3)c1 | -11.1% (inactive) | 
29 | COc1ccc(-c2ncc3c(n2)OCCN(Cc2ccccc2)C3=O)cn1 |  | 15.8 µM (active)
30 | O=C(CC1CCCC1)N1CCOc2ccc(CN3CCc4ccccc4C3)cc2C1 | -1.27% (inactive) | 
31 | CCN1c2cc(C(=O)Nc3ccc(F)c(Cl)c3)ccc2C(=O)N2CCCCC21 (stereo not given) | -9.38% (inactive) | 
32 | COc1ccc(Nc2nc(-c3cccc(OC)c3OC)no2)cc1 |  | 22.4 µM (active)
33 | CN(C)C[C@@H]1CN(C)C[C@H]1NC(=O)c1ccnnc1 | 11.1% (inactive) | 
34 | NC(=O)c1cccc(-c2ncc3c(n2)OCCN(Cc2ccccc2)C3=O)c1 | -12.7% [at 172 µM] (inactive) | 
35 | COc1ccccc1C1CCN(Cc2cn(-c3ccccc3)nn2)CC1 | 1.57% (inactive) | 
36 | CCOc1ccc(Nc2ncncc2-c2nc(-c3ccccc3)no2)cc1 | 5.94% (inactive) | 
37 | O=C(NCCC1CCN(C(=O)Nc2cc(F)ccc2F)CC1)c1cc(F)ccc1F | -11.4% (inactive) | 
38 | COc1cccc(-c2nc(N3CCOCC3)cc3c2CN(CC2CC2)C3=O)c1 | 0.339% [at 172 µM] (inactive) | 
39 | O=C(NCC1CC1)c1nc2c(o1)CCN(CCc1ccccc1)CC2 | -18.4% [at 172 µM] (inactive) | 
40 | CN(Cc1ccccc1)C(=O)C[C@@H]1CCNC[C@@H]1Cc1cc(-c2ccc(C(C)(C)C)cc2)on1 | -4.72% (inactive) | 
41 | Cc1noc(-c2cccc(OC3CN(C(=O)NCCc4ccccc4)C3)c2)n1 | 6.4% (inactive) | 
42 | COc1ccc(C(=O)N2CCC3(CC2)CC(OC)CCO3)cc1OC (stereo not given) | -3.26% (inactive) | 
43 | CC(=O)NC1(C)CCN(Cc2cccc(-c3ccc(C(=O)c4ccccc4)cc3)c2)C1 (stereo not given) |  | 39.8 µM (active)
44 | c1cc(N2CCOCC2)ccc1-c1cc(-c2cn[nH]c2)c2cncn2c1 |  | 22.4 µM (active)
45 | CCCc1noc(-c2cn(C3CCN(C(=O)c4ccc(C)s4)CC3)nn2)n1 | 3.81% (inactive) | 
46 | Cc1cccc(-c2cccc(NC(=O)C3CCCN(C(=O)CC(F)(F)F)C3)c2)c1 (stereo not given) |  | 11.2 µM (active)
47 | N#Cc1ccc(CN2CCc3nc(C(=O)N4CCOCC4)oc3CC2)cc1 | 2.1% [at 172 µM] (inactive) | 
48 | CN1C(=O)C(CC(=O)N2CCC(C#N)CC2)(Cc2ccccc2)c2ccccc21 (stereo not given) | -4.01% (inactive) | 
49 | COc1ccc(NC(=O)Cn2c(C)ccc(NS(=O)(=O)c3ccccc3)c2=O)cc1 | -5.55% (inactive) | 
50 | Cc1noc(CC2CCOC3(CCN(C(=O)c4ccc(C#N)cc4)CC3)C2)n1 (stereo not given) | -10.8% (inactive) | 
